Laboratory results: PubChem BioAssay AID1159580 (chemical genetic matrix, 2015)
Values joined by “and” are separate entries in the source; they are usually repeats but may differ in a detail not shown here. Identical values can stand only once. About 2,000 (36%) of roughly 5,500 compounds were called active. About 18% were inconclusive and are not listed. No stated cut-off is given here; in the data, active means normalized growth mostly below about 0.91 (no sharp cut-off); inconclusive means no clear call, values can overlap the other calls; inactive means mostly above about 0.92. This is one part of the list.

Assay: chemical genetic growth profiling, strain panel (AID 1159580);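 further: tested at 20 µM; growth read once vehicle control cultures reached saturation at 30 °C; 1 = growth at the plate median or of vehicle wells; lower values mean less growth of the strain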
Settings: growth OD

Measured: normalized growth

Cc1cccc(C)c1NC1=NCCCS1
inactive: S. cerevisiae deletion strains, locus YJR075W, strain HOC1, active compounds read low 1.03 | S. cerevisiae deletion strains, locus YKL009W, strain mrt4, active compounds read low 0.968 | S. cerevisiae deletion strains, locus YKL068W, active compounds read low 0.977 | S. cerevisiae deletion strains, locus YKL085W, strain MDH1 (second series), active compounds read low 0.976 | S. cerevisiae deletion strains, locus YKL085W, strain MDH1, active compounds read low 0.976 | S. cerevisiae deletion strains, locus YKL160W, strain elf1, active compounds read low 1 | S. cerevisiae deletion strains, locus YKL190W, strain CNB1, active compounds read low 1.01 | S. cerevisiae deletion strains, locus YKR001C, strain vps1, active compounds read low 1 | S. cerevisiae deletion strains, locus YKR026C, strain gcn3, active compounds read low 1 | S. cerevisiae deletion strains, locus YKR091W, strain srl3, active compounds read low 1.01 | S. cerevisiae deletion strains, locus YLL001W, strain dnm1, active compounds read low 0.959 | S. cerevisiae deletion strains, locus YLL026W, active compounds read low 1 | S. cerevisiae deletion strains, locus YLL041C, strain sdh2, active compounds read low 1.02 | S. cerevisiae deletion strains, locus YLR027C, strain aat2, active compounds read low 1.01 | S. cerevisiae deletion strains, locus YLR039C, strain RIC1, active compounds read low 0.997 | S. cerevisiae deletion strains, locus YLR058C, strain SHM2, active compounds read low 0.996 | S. cerevisiae deletion strains, locus YLR102C, strain apc9, active compounds read low 0.989 | S. cerevisiae deletion strains, locus YLR113W, strain HOG1, active compounds read low 1.04 | S. cerevisiae deletion strains, locus YLR221C, strain rsa3, active compounds read low 0.994 | S. cerevisiae deletion strains, locus YLR258W, strain gsy2, active compounds read low 0.995 | S. cerevisiae deletion strains, locus YLR262C, strain YPT6 (second series), active compounds read low 1.03 | S. cerevisiae deletion strains, locus YLR262C, strain YPT6, active compounds read low 0.985 | S. cerevisiae deletion strains, locus YLR268W, strain sec22, active compounds read low 0.978 | S. cerevisiae deletion strains, locus YLR320W, strain mms22, active compounds read low 0.994 | S. cerevisiae deletion strains, locus YLR330W, strain CHS5, active compounds read low 0.991 | S. cerevisiae deletion strains, locus YLR342W, strain FKS1 (second series), active compounds read low 0.981 | S. cerevisiae deletion strains, locus YLR342W, strain FKS1, active compounds read low 0.998 | S. cerevisiae deletion strains, locus YLR357W, strain rsc2, active compounds read low 0.999 | S. cerevisiae deletion strains, locus YLR370C, strain arc18, active compounds read low 1.03 | S. cerevisiae deletion strains, locus YLR371W, strain rom2, active compounds read low 0.986 | S. cerevisiae deletion strains, locus YLR384C, strain iki3, active compounds read low 0.993 | S. cerevisiae deletion strains, locus YLR418C, strain cdc73, active compounds read low 0.986 | S. cerevisiae deletion strains, locus YML016C, strain PPZ1, active compounds read low 0.998 | S. cerevisiae deletion strains, locus YML032C, strain rad52, active compounds read low 0.998 | S. cerevisiae deletion strains, locus YML120C, strain ndi1, active compounds read low 1.01 | S. cerevisiae deletion strains, locus YML124C, strain tub3, active compounds read low 0.996 | S. cerevisiae deletion strains, locus YMR058W, strain fet3, active compounds read low 1.02 | S. cerevisiae deletion strains, locus YMR078C, strain ctf18, active compounds read low 0.98 | S. cerevisiae deletion strains, locus YMR125W, strain sto1, active compounds read low 0.986 | S. cerevisiae deletion strains, locus YMR129W, active compounds read low 1 | S. cerevisiae deletion strains, locus YMR205C, strain PFK2, active compounds read low 1.01 | S. cerevisiae deletion strains, locus YMR223W, strain ubp8, active compounds read low 0.969 | S. cerevisiae deletion strains, locus YMR231W, strain pep5, active compounds read low 1 | S. cerevisiae deletion strains, locus YMR307W, strain GAS1, active compounds read low 0.988 and 1 | S. cerevisiae deletion strains, locus YNL067W, strain RPL9B, active compounds read low 1.04 | S. cerevisiae deletion strains, locus YNL071W, strain lat1, active compounds read low 1.01 | S. cerevisiae deletion strains, locus YNL128W, strain TEP1, active compounds read low 0.991 | S. cerevisiae deletion strains, locus YNL153C, strain GIM3, active compounds read low 1.06 and 0.996 | S. cerevisiae deletion strains, locus YNL175C, strain NOP13, active compounds read low 0.988 | S. cerevisiae deletion strains, locus YNL183C, strain NPR1, active compounds read low 0.96 | S. cerevisiae deletion strains, locus YNL197C, strain WHI3, active compounds read low 1.01 | S. cerevisiae deletion strains, locus YNL209W, strain ssb2, active compounds read low 1.01 | S. cerevisiae deletion strains, locus YNL224C, strain SQS1, active compounds read low 1 | S. cerevisiae deletion strains, locus YNL233W, strain BNI4, active compounds read low 1.04 | S. cerevisiae deletion strains, locus YNL248C, strain rpa49, active compounds read low 0.997 | S. cerevisiae deletion strains, locus YNL250W, strain rad50, active compounds read low 0.926 | S. cerevisiae deletion strains, locus YNL271C, strain bni1, active compounds read low 0.985 | S. cerevisiae deletion strains, locus YNL298W, strain CLA4, active compounds read low 0.98 | S. cerevisiae deletion strains, locus YNL307C, strain MCK1, active compounds read low 0.983 | S. cerevisiae deletion strains, locus YNL322C, strain KRE1 (second series), active compounds read low 1.01 | S. cerevisiae deletion strains, locus YNL322C, strain KRE1, active compounds read low 1.01 | S. cerevisiae deletion strains, locus YNR049C, strain mso1, active compounds read low 0.999 | S. cerevisiae deletion strains, locus YNR052C, strain pop2, active compounds read low 0.974 | S. cerevisiae deletion strains, locus YOL006C, strain TOP1, active compounds read low 1.08 | S. cerevisiae deletion strains, locus YOL012C, strain htz1 1.34 | S. cerevisiae deletion strains, locus YOL147C, strain pex11, active compounds read low 0.984 | S. cerevisiae deletion strains, locus YOR001W, strain rrp6, active compounds read low 1.02 | S. cerevisiae deletion strains, locus YOR061W, strain CKA2, active compounds read low 1 | S. cerevisiae deletion strains, locus YOR069W, strain VPS5, active compounds read low 0.99 | S. cerevisiae deletion strains, locus YOR070C, strain gyp1, active compounds read low 1.01 | S. cerevisiae deletion strains, locus YOR080W, strain dia2, active compounds read low 0.999 | S. cerevisiae deletion strains, locus YOR083W, strain WHI5 (second series), active compounds read low 0.998 | S. cerevisiae deletion strains, locus YOR083W, strain WHI5, active compounds read low 1 | S. cerevisiae deletion strains, locus YOR106W, strain vam3, active compounds read low 1.04 | S. cerevisiae deletion strains, locus YOR136W, strain idh2, active compounds read low 0.995 | S. cerevisiae deletion strains, locus YOR144C, strain elg1, active compounds read low 0.994 | S. cerevisiae deletion strains, locus YOR184W, strain ser1, active compounds read low 0.976 | S. cerevisiae deletion strains, locus YOR231W, strain MKK1, active compounds read low 1.02 | S. cerevisiae deletion strains, locus YOR265W, strain rbl2, active compounds read low 1.01 | S. cerevisiae deletion strains, locus YOR270C, strain vph1, active compounds read low 1.03 | S. cerevisiae deletion strains, locus YOR290C, strain snf2, active compounds read low 1.01 | S. cerevisiae deletion strains, locus YOR316C, strain cot1, active compounds read low 0.99 | S. cerevisiae deletion strains, locus YPL051W, strain arl3, active compounds read low 0.999 | S. cerevisiae deletion strains, locus YPL055C, strain LGE1, active compounds read low 1.1 | S. cerevisiae deletion strains, locus YPL078C, strain atp4, active compounds read low 1.02 | S. cerevisiae deletion strains, locus YPL106C, strain sse1, active compounds read low 1.01 | S. cerevisiae deletion strains, locus YPL240C, strain hsp82, active compounds read low 0.999 | S. cerevisiae deletion strains, locus YPL241C, strain CIN2, active compounds read low 1.01 | S. cerevisiae deletion strains, locus YPL256C, strain CLN2, active compounds read low 1.04 | S. cerevisiae deletion strains, locus YPR119W, strain clb2, active compounds read low 0.985 | S. cerevisiae deletion strains, locus YPR141C, strain kar3, active compounds read low 0.982 | S. cerevisiae deletion strains, locus YPR163C, strain tif3, active compounds read low 0.979 | S. cerevisiae deletion strains, locus YPR167C, strain met16, active compounds read low 0.992 | S. cerevisiae deletion strains, strain wtn01, active compounds read low 0.973 | S. cerevisiae strains, strain wild type, active compounds read low 1
